Shiga toxin inh: A qHTS for Small Molecule Inhibitors of Shiga Toxin. 9.2% of 290,000 active. inhibition, % at 38.7 µM. Vero cells, Shiga toxin protein synthesis inhibition reporter; in the data active means inhibition mostly above about 28%, no sharp cut-off; inactive means mostly below about 43%
FMDV inh: High Throughput Screening for Foot and Mouth Disease Virus Antivirals. Potency, µM (top dose mostly 57.9 µM), usual class: inhibitors. FMDV antiviral cell-based qHTS. 1.2% of 410,000 active. AID 1159524, 2015; calls by dose curve; tested in HEK293T cells; further: read-out not given here; nearly all actives have a fitted effect of over 45% in size
HCV inh: qHTS Assay for Inhibitors of Hepatitis C Virus (HCV); Huh7.5.1 HCVcc-Cre infection, luciferase reporter, 44 h; Potency, µM (highest dose often 41.8 µM), actives largely listed as inhibitors; 3.4% of 340,000 active; AID 651820, 2012; active means well fitted inhibition curve with a large enough effect; inconclusive means small, poorly fitted or top-dose-only effect, or another doubt; inactive means no such curve, though single readings can be large or run the other way
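Reporter virus HCVcc-Cre (~0.5 moi) infects cells exposed to compound; seeding density 1,000 cells/well with 4 h settling beforehand. Luminescence, 15 sec read, taken 44 h post-infection following a 15 min RT substrate incubation.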
Marburg entry inh: qHTS for inhibitors of binding or entry into cells for Marburg Virus | 1.8% of 300,000 active | Potency, µM (doses to about 37.8 µM), usual class: inhibitors | Marburg virus pseudotyped entry inhibition, cell reporter; calls by dose curve; tested in HEK293 cells
Cycloheximide cs: Cycloheximide Counterscreen for Small Molecule Inhibitors of Shiga Toxin. cell reporter, cycloheximide protein synthesis inhibition counterscreen. max response, %. 12% of 300,000 active; in the data active means max response mostly above about 13%, no sharp cut-off; inactive means mostly below about 14%; further: read at 38.3 µM for the half of the compounds with a filed dose
Lassa entry inh: qHTS for Inhibitors of binding or entry into cells for Lassa Virus; Lassa virus pseudotype entry inhibition, cell reporter; Potency, µM (top dose mostly 37.9 µM), hits mostly inhibitors; 1.2% of 300,000 active; calls by dose curve; tested in HEK293 cells; further: nearly all actives have a fitted effect of over 50% in size
A number is an active result; – = inactive; ? = inconclusive; · = no result shown; + = active, no number. Rows were chosen to be rich in hits. Some 13% of all compounds tested hit in one or more screens of this group.

SMILES | Shiga toxin inh | FMDV inh | HCV inh | Marburg entry inh | Cycloheximide cs | Lassa entry inh
Cn1c(=O)c2nc3ccc(NC(=O)C(F)(F)F)cc3nc2n(C)c1=O | · | – | · | ? | · | –
Cn1cccc1/C=N/NC(=O)c1ccccn1 | 84 | – | – | · | 31 | ·
C=CCNC(=O)Nc1ccc2nc(C)sc2c1 | – | – | – | – | – | ?
CCn1cc(C(=O)N2CCN(c3ccccc3)CC2)c(=O)c2cc(S(=O)(=O)N3CCCC3)ccc21 | · | – | · | – | · | –
CCOc1ccccc1C(=O)N[C@H](C(=O)OCc1csc(CC(=O)Nc2ccc(C)cc2)n1)C(C)C | · | ? | 11µM | ? | · | ?
Cc1ccc2[nH]c3c(NCCCN4CCCC4=O)ncnc3c2c1 | 71 | – | – | – | 31 | –
CC(OCCN1CCCC1)(c1ccc(F)cc1)c1ccc(F)cc1 | – | ? | – | ? | – | 2µM
Cc1ccc(-c2nn(-c3ccccc3)cc2/C=C/C(=O)O)o1 | – | – | – | – | 14 | –
COc1cccc(NC(=S)Nc2cccc3ccccc23)c1 | 110 | – | – | – | 85 | –
O=C(Cc1ccccc1)NC(=S)Nc1ccc2oc(-c3ccccc3)nc2c1 | – | · | – | · | – | ·
CCSCCOC(=O)C1=C(C)N(C)C(=O)NC1c1cc(OC)ccc1OC (stereo not given) | – | ? | – | ? | – | –
CCCCCCCCn1c2c(c(=N)c3ccccc31)CCC2 | – | 2.51µM | 2.82µM | ? | – | ?
Cc1ccc(C(=O)CSC2=C(C#N)C(c3ccco3)C3=C(CCCC3=O)N2)cc1 (stereo not given) | – | – | 25µM | ? | 18 | ?
CC(C)NC(=O)NC(=O)CSc1nnc(COc2ccccc2F)n1C(C)C1CC2CCC1C2 (stereo not given) | – | 28.2µM | ? | ? | – | 18.3µM
CCCCN(C(=O)c1cccc(-n2cccc2)c1)c1c(N)n(Cc2ccccc2)c(=O)[nH]c1=O | · | · | – | · | · | ·
CC(=O)c1cccc(Nc2c3c(nc4nc(-c5cccs5)nn24)CCCC3)c1 | · | – | · | · | · | –
CCc1cc2c(cc3c(=O)n(CC(=O)N4CCN(c5ccccn5)CC4)nc(CC)n32)s1 | – | · | 7.9µM | ? | – | –
Cc1ccc(O)c(NC(=S)NC(=O)C(C)C)c1 | 52 | – | – | – | 16 | –
NC(CCC(=O)O)C12CC3CC(CC(C3)C1)C2 (stereo not given) | – | – | – | ? | – | –
NC(=O)CC(NC(=O)c1ccccc1)c1ccc(NCCCN2CCCC2=O)c([N+](=O)[O-])c1 (stereo not given) | – | – | – | · | – | ·
CCc1ccc(/C=C\C(=O)N2CCCC2)cc1 | · | – | – | ? | · | –
COc1cc(/C(C)=N/NC(=O)CSc2nc3ccccc3[nH]2)ccc1O | – | – | – | – | – | –
CCOCCc1nnc(NC(=O)C(=O)c2cc(C)n(-c3ccc(Cl)cc3)c2C)s1 | · | – | · | – | · | –
COC(=O)c1cc(-c2ccc(Br)cc2)c2c(=O)n(C)c(=O)n(C)c2n1 | – | – | – | · | – | ·
COc1ccc(-c2nnc(SCc3c(C)noc3C)n2N)cc1OC | – | – | · | – | – | –
SMILES | Shiga toxin inh | FMDV inh | HCV inh | Marburg entry inh | Cycloheximide cs | Lassa entry inh
S=C(Nc1ccccc1)Nc1ccccn1 | · | – | · | · | · | ·
Cc1c(C(=O)NCC2COc3ccccc3O2)oc2ccc(S(=O)(=O)N3CC(C)CC(C)C3)cc12 (stereo not given) | – | · | ? | ? | – | –
Cc1ccc(NCCC(=O)c2cccs2)cc1 | 80 | – | – | · | 46 | ·
N#Cc1cc([N+](=O)[O-])ccc1N1CCN(c2ccccc2O)CC1 | 71 | – | ? | – | 43 | –
O=C(Nc1ccccc1C(=O)O)c1cccc(N2C(=O)c3ccccc3C2=O)c1 | – | – | – | – | – | –
COC(=O)c1c(NC(NC(C)=O)C(Cl)(Cl)Cl)sc2c1CCCC2 (stereo not given) | – | 35.5µM | 11.2µM | ? | – | –
N#Cc1ccc(NC(=O)C2CC(c3ccc(F)cc3)=NO2)cc1 (stereo not given) | – | – | – | – | – | –
Cc1cccc(NC(=O)c2cc(NC(=O)c3ccco3)ccc2Cl)n1 | 21.2 | – | ? | ? | – | –
Cc1ccccc1NC(=O)c1cc(N)ccc1N1CCCCC1 | – | – | – | – | – | –
COc1cccc(Nc2nnc(SCc3nc4ccccc4s3)s2)c1 | 109.2 | – | – | – | 65.2 | –
CCOc1ccc(NC(=O)Nc2cccc(C)n2)cc1 | 72.0 | – | – | ? | 27.6 | –
O=C(N/N=C/c1cccs1)c1cccc2cc[nH]c12 | – | – | – | ? | – | –
CCOc1nc(NCc2ccco2)nc(Nc2ccccc2F)n1 | + | – | – | ? | 27 | –
O=C(NNC(=O)[C@@H]1CCCC[C@@H]1C(=O)O)c1cccs1 | 58 | – | – | – | 29 | –
